Screening data (PubChem BioAssay)
Tgondii IFNg: T. gondii growth inhibition under IFN-gamma | Toxoplasma gondii growth in IFN-gamma-treated host cells; hits give low values | activity change, negative = inhibition, % (no concentration beside the values) | actives 3.8% (n = 69,000); in the data active means activity change below about -70%, passing the limit was not always enough;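 further: host cells are HeLa cells infected with Toxoplasma gondii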
* = called active by the depositor; i = inactive; ! = not active in a repeat. The sample as a whole holds a higher share of hits than the screen did.

SMILES	Tgondii IFNg
CC1(C)CC(=NOC(=O)N2c3ccccc3C=Cc3ccccc32)CC(C)(C)N1	68.3
O=C(CCC1N=C2c3ccccc3N=C(SCc3ccc(F)cc3)N2C1=O)NCc1ccccc1 (configuration not stated)	-34.8
O=C(NCCc1c[nH]c2ccc(Cl)cc12)c1sc2ncccc2c1-n1cccc1	423.4
Cn1ccnc1CN(C(=O)c1ccc(NC(=O)C2CCC2)cc1)C1CC1	88.5
Cn1c(SCc2ccccc2)nnc1-c1ccc(C(C)(C)C)cc1	1.0
c1ccc(-c2ncn(Cc3ccccn3)c2-c2cccn2-c2ccccn2)cc1	9.8
CC(CCc1ccccc1)NC(=O)Cn1ncc2c(N3CCCCC3)ncnc21 (configuration not stated)	-11.5
Cc1ccccc1N1CCCN(Cc2ccc(N3CCNC3=O)cc2)CC1	1.7
Cc1n[nH]c(C)c1CCCN(C)c1nccc(N2CCCC(O)C2)n1 (configuration not stated)	-6.5
Cc1ccc2c(c1)c(Cn1cc(-c3sccc3C)nn1)nn2C	-86.0*
COc1cc(-c2coc3cc(OCc4ccccc4)c(OC)c(O)c3c2=O)cc(O)c1OC	-85.9*
CS(=O)(=O)CCn1cnc(-c2ccccc2)c1-c1cc2ccccc2o1	-8.2
Cc1ncc(C(=O)N2CCC(c3cc4nc(C(C)C)cc(C(F)(F)F)n4n3)CC2)c(C)n1	-2.8
Cc1nc(-c2ccccc2)sc1-c1nc(-c2ccc(C(C)(C)C)cc2)no1	-77.0*
COc1ccc(-n2c(CC#N)nnc2SCc2c(C)c(C)c(C)c(C)c2C)cc1	-89.3*
O=C(Cn1ncc2c(N3CCCCC3)ncnc21)NCCC1=CCCCC1	42.9
Cc1nc(N)nc(C)c1CCC(=O)Nc1ccc2c(c1)CN(Cc1ccccc1)C2	-1.3
CCNC(=O)C1(Cc2ccccc2-c2ccncc2)CCCN(C(=O)c2cn[nH]c2C)C1 (configuration not stated)	14.9
CO[C@@H]1CN(C)C(=O)c2cc(NC(=O)C3CCCCC3)ccc2OC[C@H](C)N(Cc2cccnc2)C[C@H]1C	27.2
C[C@H]1O[C@@H](n2cc(F)c(=O)[nH]c2=O)[C@H](O)[C@@H]1O	-91.3*
CCOC(=O)c1[nH]c2cc(Cl)cc(Cl)c2c1CCC(=O)O	1.1
c1ccc(Oc2cccc(C3CCCN3)n2)cc1 (configuration not stated)	-38.3
O=S(=O)(c1ccccc1Cl)N1CCc2nc(-c3ccccc3)sc2C1	-15.4
COc1ccc(CN(C)C[C@@H]2OCCCC[C@@H](C)Oc3ccc(NC(=O)C4CCCCC4)cc3C(=O)N([C@H](C)CO)C[C@@H]2C)cc1	161.1
COc1ccc(S(=O)(=O)Nc2ccc3c(c2)C(=O)N([C@@H](C)CO)C[C@@H](C)[C@@H](CN(C)Cc2ccc(C(F)(F)F)cc2)OCCCC[C@H](C)O3)cc1	-120.3*
SMILES	Tgondii IFNg
CCOC(=O)C1CCN(C(=O)c2sc(-c3cn(C(C)C)c4ncccc34)nc2C)CC1	-51.0
O=C(Oc1cccc2cccnc12)c1ccccc1	8.7
C[C@H](CO)N1C[C@H](C)[C@@H](CN(C)C(=O)Nc2ccccc2F)Oc2cc(Br)ccc2S1(=O)=O	46.3
O=C(NC1CCN(Cc2ccccn2)CC1)c1cnc(-c2ccc(Cl)cc2)nc1	-2.3
Cc1ccncc1C(=O)N(Cc1ccc(F)cc1)CC1CCCO1 (configuration not stated)	-6.8
O=C(CSc1ncccc1-c1nc2ccccc2[nH]1)c1ccc(Cl)cc1	0.1
Cc1nnc(-c2ccc(C(C)N3CCCCC3)cc2)s1 (configuration not stated)	0.7
CN(C)CC/C=C1/c2ccccc2Sc2ccc(Cl)cc21	-62.0
O=C(NCCc1csc(-c2ccc(F)cc2)n1)c1ccccc1Br	33.0
CCc1nn(C)c(Cl)c1CN(C)Cc1c(C)noc1C	1.5
CSc1ccc(CN(C(=O)c2cc(C)[nH]c(=O)c2)C2CC2)cc1	-18.4
O=C(CC1CC1)NCc1cnc2n1CCNCC2	-8.2
Cc1sc(NC(=O)C(C)C)c(C(=O)N2CCn3cncc3C2)c1C	-5.0
Cc1cnccc1CN(C)C(=O)[C@@H](N)Cc1c[nH]c2ccccc12	-0.7
CC(=O)N1[C@H](CN2CCCC2)C[C@H]2CN(C(=O)c3ccco3)CC[C@H]21	-4.1
CC(C)CNC(=S)NCCNC(=O)OC(C)(C)C	30.4
CCS(=O)(=O)N1CCC2(CC(=O)N(c3cnn(C)c3)C2)C1 (configuration not stated)	4.6
O=S(=O)(c1ccccc1)c1cnc2c(N3CCNCC3)cccc2c1	14.6
CCOc1cccc(C2c3[nH]c4ccccc4c3CCN2C(=O)c2ccc3c(c2)OCO3)c1 (configuration not stated)	i
CC(C)c1noc(C(C)NC(=O)Cc2noc3ccccc23)n1 (configuration not stated)	2.2
CCOc1ccc(C(=O)N2CCC3(CC2)Nc2cc(F)ccc2-n2cccc23)cc1	57.2
CC(=O)Nc1ccc(S(=O)(=O)N2CCC(Cc3cc(N)nc(C)n3)CC2)cc1	-2.6
COc1ccc(C(=O)Nc2ccc(-c3nc(-c4ccc(C)cc4C)co3)cc2)cc1	18.0
CCCNC(=O)CSc1nnc(-c2cccnc2)n1C1CCCCC1	-13.5
CCCN1CCN(c2ncnc3sc(C(=O)NCCc4c[nH]c5ccc(Cl)cc45)c(C)c23)CC1	-84.5*
SMILES	Tgondii IFNg
O=C(Nc1ccc(Cl)cc1)OC(CSc1ccccn1)CSc1ccccn1	-62.7
O=C(c1ccco1)N1CC[C@@H]2CN(Cc3cccnc3)CCO[C@@H]2C1	67.6
OC(CNCc1ccccc1)Cn1c2ccc(Cl)cc2c2cc(Cl)ccc21 (configuration not stated)	-90.9*
Cc1cc(C(=O)N2CCC3(C2)C(=O)N(C)CCN3CC#N)n[nH]1 (configuration not stated)	0.1
Fc1cccc2c(OC3CCN(Cc4ccccc4)CC3)cc(C(F)(F)F)nc12	-94.4*
O=C(C[C@@H]1CC[C@H]2[C@@H](COC[C@H](O)CN2C(=O)c2ccncc2)O1)Nc1ccc(-c2ccccc2)cc1	-43.0
COc1cccc(Nc2nc(-c3nnc(-c4ccccc4)o3)nc3ccccc23)c1	53.6
Cc1ccc(C(=O)CSc2ncn(-c3ccccc3)n2)cc1	12.1
Cc1ccc(-c2nc(C(=O)N3CCCCC3c3cccnc3)c3n2CCCCC3)cc1 (configuration not stated)	104.9
CCCC(=O)N1CCc2c([nH]c3ccccc23)C1c1ccc(Cl)cc1 (configuration not stated)	-104.4*
COc1cccc(CC(=O)N2CCc3ncnc(NC4CC4)c3CC2)c1	-2.9
Cc1cnccc1-n1nc(-c2ccccc2)nc1C1CCNC1 (configuration not stated)	-3.2
O=C(c1n[nH]c2c1CCCCCC2)N1CCCN(c2ccccn2)CC1	9.9
Cc1nn2c(C3CCCN(C(=O)OC(C)(C)C)C3)ccnc2c1-c1cccs1 (configuration not stated)	-77.0*
COc1ccccc1C(=O)Nc1cccc(-n2cnnc2)c1	-7.8
COCC1(N(C)C(=O)CCNC(=O)c2ccc(F)cc2)CC1	-0.2
CC(C)CN1C(=O)CCC12CCC(NC(=O)c1cnccn1)CC2 (configuration not stated)	-2.3
COc1ccc(-c2c(C#N)c(N)nc3c2CCc2ccccc2-3)cc1OC	-86.3*
CCCCCCCCCCCCCCCCn1cc[n+](Cc2ccccc2)c1C	-79.0*
CC(C)N1C2CCC1CN(C(=O)c1cccc(C#N)c1)C2	-8.7
CO[C@H]1CN(C)C(=O)c2ccc(NC(=O)c3nc4ccccc4s3)cc2OC[C@@H](C)N(Cc2cccnc2)C[C@@H]1C	15.9
COc1ccc(-n2c(SCC#N)nnc2-c2cccnc2)cc1	-45.7
CCCC(=O)Nc1ccc(-c2nc(-c3ccccc3)co2)cc1	265.7
CC(C)(C)C(=O)N1CCN(C2c3ccccc3-c3ccccc32)CC1	-94.4*
CCc1ccc(NC(=O)N2CCn3cnc(COCC4CC4)c3C2)cc1	7.5
Cc1oc(-c2ccc(OC(C)C)cc2)nc1CN(c1ccccc1)S(=O)(=O)c1ccccc1	-38.7
